Source: PubChem BioAssay
The source made the active and inactive calls.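 Rule for the calls, unless noted: active = visually confirmed hit in the image check and inhibition above 20%; inconclusive = visually confirmed hit but inhibition not above 20%; inactive = no visual hit in the image check.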

How the values were obtained:
[1] = inhibitors of TNFa-induced NFkB p65 translocation, primary screen, imaging, HUVEC, MLSMR starter and 10KST1 sets (AID 438;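 active = inhibition above 20% together with a positive visual image hit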;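 note: compound added about 3h40 before a 20 min TNFalpha stimulation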;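 for inhibition: signal is the nuclear over cytoplasmic p65 intensity ratio per well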); conditions: HUVEC TNFa-induced p65 nuclear translocation; cell count: measured here: nuclei count (cytotoxicity indicator), at 2.08 µM; inhibition: at 2 µM, stronger effect = higher value, 0% TNFa-plus-vehicle, 100% no-TNFa wells
[2] = inhibitors of mutant huntingtin aggregation, primary screen, imaging, exon1htt(103Q)mCFP cells, high-content imaging (AID 483;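 active = visual image review flags a hit and inhibition of aggregation exceeds 20%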;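 note: compound exposure lasted 3 days before fixation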;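 for nuclei count: percent of the per-plate median nuclei count of sample wells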); conditions: exon1htt(103Q)mCFP cell line, aggregate imaging, at 2 µM; inhibition of aggregation: stronger effect = higher value; nuclei count: measured here: cell count, toxicity
[3] = inhibitors of E-selectin induction by TNFa, primary screen, imaging, HUVEC, immunofluorescence, MLSMR starter and 10KST1 sets (AID 487); conditions: HUVEC TNFalpha-induced E-selectin immunofluorescence imaging, at 2 µM; inhibition: stronger effect = higher value; nuclei count: measured here: cell number, toxicity;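 for inhibition: signal is fraction of cell area covered by stained E-selectin grains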;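 for nuclei count: 100% = median nuclei count of all wells on the same plate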
[4] = target: Voltage-gated potassium channel subunit beta-2 (Rattus norvegicus) (UniProt P62483); assay: KvBeta enzyme negative modulators, primary screen, biochemical, NADPH fluorescence (AID 622;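 active = fluorescence slope higher than the sample average by over 3 SD, cut at about -0.22 in these data, passing the limit was not always enough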;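 note: slope of raw intensity against log time taken from 70 to 1610 s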); conditions: recombinant KvBeta, 4-cyanobenzaldehyde reduction, at 10 µM, stronger effect = higher value
[5] = target: Voltage-gated potassium channel subunit beta-2 (Rattus norvegicus) (UniProt P62483); assay: KvBeta positive modulators, primary screen, biochemical, NADPH fluorescence (AID 623;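 active = NADPH fluorescence slope more negative than the mean of all samples by about 3 SD, 99.7% confidence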;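 note: fluorescence intensity change per second fitted from 20 to 320 s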); conditions: Recombinant KvBeta, NADPH fluorescence decrease slope, 10 min; at 10 µM; stronger effect = lower value
[6] = target: Alpha-2C adrenergic receptor (Homo sapiens) (UniProt P18825); assay: modulators of alpha2C/GIRK thallium flux, primary screen, cell-based, HEK293 alpha2C/GIRK1/2 (AID 624;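 active = fluorescence slope after compound addition differing from the mean of all screened samples at 99.7% confidence, in either direction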;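 note: slope of fluorescence ratio to pre-addition baseline per second over 15 to 24 s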); conditions: thallium flux BTC fluorescence, at 10 µM, actives lie on both sides
[7] = inhibitors of Sendai virus-induced IRF3 signaling, primary screen, TLR/RLR signaling modifier project, cell-based, Sendai virus stimulus, luciferase, 10K MLSCN set (AID 602276;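 active = inhibition at or above 50% at 10 µM; inactive = inhibition below 50%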;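 note: firefly luciferase from ISG56 promoter only with Renilla not read in this screen; 0% = Sendai virus plus DMSO and 100% = medium plus DMSO without virus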); conditions: HEK293 RL24 IRF3 luciferase reporter, at 10 µM, stronger effect = higher value
[8] = inhibitors of poly I:C-induced TLR3 signaling, primary screen, cell-based, poly I:C stimulus, luciferase, 10K MLSCN set (AID 602277;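 active = inhibition of the reporter signal at or above 50%; inactive = inhibition below 50%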); conditions: HEK293-TLR3 RL24 IRF3 luciferase reporter, at 10 µM, stronger effect = higher value

Alpha-2C adrenergic receptor (Homo sapiens), sequence (P18825 whole entry, looked up): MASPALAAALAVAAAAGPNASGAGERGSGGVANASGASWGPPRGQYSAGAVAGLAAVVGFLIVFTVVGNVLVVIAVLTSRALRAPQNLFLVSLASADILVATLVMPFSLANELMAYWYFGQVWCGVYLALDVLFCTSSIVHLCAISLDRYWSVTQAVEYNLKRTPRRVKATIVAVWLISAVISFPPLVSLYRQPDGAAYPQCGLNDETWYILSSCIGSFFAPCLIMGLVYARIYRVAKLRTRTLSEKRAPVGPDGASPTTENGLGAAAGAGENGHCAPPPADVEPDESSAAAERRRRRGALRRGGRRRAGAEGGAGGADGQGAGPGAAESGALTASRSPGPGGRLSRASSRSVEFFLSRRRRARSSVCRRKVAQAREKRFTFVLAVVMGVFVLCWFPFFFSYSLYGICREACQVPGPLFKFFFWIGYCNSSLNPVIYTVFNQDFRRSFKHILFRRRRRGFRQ
Voltage-gated potassium channel subunit beta-2 (Rattus norvegicus), sequence (P62483 whole entry, looked up): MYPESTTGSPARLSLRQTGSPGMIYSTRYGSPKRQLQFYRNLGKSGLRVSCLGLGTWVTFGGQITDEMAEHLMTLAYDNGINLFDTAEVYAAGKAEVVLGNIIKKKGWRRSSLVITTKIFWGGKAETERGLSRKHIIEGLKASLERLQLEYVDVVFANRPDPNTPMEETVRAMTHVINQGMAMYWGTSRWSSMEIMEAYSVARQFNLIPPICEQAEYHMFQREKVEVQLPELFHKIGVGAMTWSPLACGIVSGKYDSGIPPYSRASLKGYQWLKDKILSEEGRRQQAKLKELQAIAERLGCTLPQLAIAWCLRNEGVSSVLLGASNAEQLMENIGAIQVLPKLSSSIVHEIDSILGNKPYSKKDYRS

Structure (SMILES)	cell count [1]	inhibition [1]	inhibition of aggregation [2]	nuclei count [2] [%]	inhibition [3]	nuclei count [3] [%]	fluorescence slope [4]	NADPH fluorescence slope [5]	slope [6]	inhibition [7]	inhibition [8]
CCCc1cc(-n2ccnc2)n2c(nc3ccccc32)c1C#N	571	8.7% (inactive)	-11.1% (inactive)	98.8	30.6% (inactive)	99.8	-0.51 (inactive)	1.6e-06 (inactive)	0.00652 (inactive)	16.6% (inactive)	47.3% (inactive)
Cn1c(-c2ccc(F)cc2)cnc1SCC(=O)Nc1ccccc1N1CCOCC1	458	1.4% (inactive)	53.7% (active)	63.3	-76.1% (inactive)	90.4	-0.31 (inactive)	-2.7e-05 (inactive)	0.00572 (inactive)	-29.2% (inactive)	-99% (inactive)
O=C(NCc1ccc2c(c1)OCO2)c1cccc2c1C(=O)N(C1CCCCC1)C2	570	-5% (inactive)	-12.5% (inactive)	108	3.2% (inactive)	115	-0.615 (inactive)	-1.7e-05 (inactive)	0.00632 (inactive)	8.65% (inactive)	15.3% (inactive)
CCOC(=O)c1oc2cccc(OC(C)=O)c2c1C	306	8.1% (inactive)	11.2% (inactive)	97.4	24.5% (inactive)	85.9	-0.607 (inactive)	-4.6e-05 (inactive)	0.00384 (inactive)	-33.6% (inactive)	-89.8% (inactive)
COc1ccc(C2N(C(=O)c3ccccc3)CCN2C(=O)c2ccccc2)cc1	488	-13.6% (inactive)	-2.8% (inactive)	71.9	-13.7% (inactive)	92.4	-0.427 (inactive)	-7.3e-05 (inactive)	0.00622 (inactive)	7.08% (inactive)	24.3% (inactive)
CCOC(=O)c1[nH]c(C)c(C(=O)NC)c1C	627	-1.3% (inactive)	0.2% (inactive)	105	-37.7% (inactive)	103	-0.563 (inactive)	-1.3e-05 (inactive)	0.00529 (inactive)	9.49% (inactive)	27.6% (inactive)
COc1ccc(OC)c(C2C(C(=O)Nc3ccc(F)cc3)=C(C)Nc3nc(CCCO)nn32)c1 (stereo not drawn)	666	7.1% (inactive)	-11.2% (inactive)	117	-44% (inactive)	109	-0.427 (inactive)	8.4e-06 (inactive)	0.00613 (inactive)	0.814% (inactive)	11.9% (inactive)
COc1cc(C2c3c(oc4c(C)cc(C)cc4c3=O)C(=O)N2Cc2cccnc2)ccc1O (stereo not drawn)	627	-2.7% (inactive)	0.2% (inactive)	107	12.8% (inactive)	99.8	-0.476 (inactive)	-3.3e-05 (inactive)	0.00579 (inactive)	16.4% (inactive)	21.2% (inactive)
